# Measured values: PubChem BioAssay (NCATS)
# Results filed as inconclusive are left out. Entries that show only a call come without a potency. Activity calls are given as the source filed them. Calls follow the shape of the dose curve; as a rule, active = well fitted inhibition curve with a large enough effect; inconclusive = small, poorly fitted or top-dose-only effect; inactive = flat fitted curve, though single readings scatter.
# Molecular target: Voltage-gated inwardly rectifying potassium channel KCNH2 (Homo sapiens) (UniProt Q12809)
# Test: qHTS Assay for Small Molecule Inhibitors of the Human hERG Channel Activity (AID 588834);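 also: lower thallium flux fluorescence means stronger hERG block; nearly all actives have a fitted effect of over 50% in size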
# Conditions: U2OS BacMam hERG, FluxOR thallium flux fluorescence; series mostly up to 46.1 µM
# How it was run: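 Kinetic FDSS fluorescence; U2OS + hERG BacMam (~100 virus particles/cell); FluxOR Tl+ flux; ~10 min cpd; AC50 (Hill).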
# Potency is read from the fitted curve at half-maximal effect.
# Sequence of Voltage-gated inwardly rectifying potassium channel KCNH2 (Homo sapiens) (Q12809 whole entry, looked up): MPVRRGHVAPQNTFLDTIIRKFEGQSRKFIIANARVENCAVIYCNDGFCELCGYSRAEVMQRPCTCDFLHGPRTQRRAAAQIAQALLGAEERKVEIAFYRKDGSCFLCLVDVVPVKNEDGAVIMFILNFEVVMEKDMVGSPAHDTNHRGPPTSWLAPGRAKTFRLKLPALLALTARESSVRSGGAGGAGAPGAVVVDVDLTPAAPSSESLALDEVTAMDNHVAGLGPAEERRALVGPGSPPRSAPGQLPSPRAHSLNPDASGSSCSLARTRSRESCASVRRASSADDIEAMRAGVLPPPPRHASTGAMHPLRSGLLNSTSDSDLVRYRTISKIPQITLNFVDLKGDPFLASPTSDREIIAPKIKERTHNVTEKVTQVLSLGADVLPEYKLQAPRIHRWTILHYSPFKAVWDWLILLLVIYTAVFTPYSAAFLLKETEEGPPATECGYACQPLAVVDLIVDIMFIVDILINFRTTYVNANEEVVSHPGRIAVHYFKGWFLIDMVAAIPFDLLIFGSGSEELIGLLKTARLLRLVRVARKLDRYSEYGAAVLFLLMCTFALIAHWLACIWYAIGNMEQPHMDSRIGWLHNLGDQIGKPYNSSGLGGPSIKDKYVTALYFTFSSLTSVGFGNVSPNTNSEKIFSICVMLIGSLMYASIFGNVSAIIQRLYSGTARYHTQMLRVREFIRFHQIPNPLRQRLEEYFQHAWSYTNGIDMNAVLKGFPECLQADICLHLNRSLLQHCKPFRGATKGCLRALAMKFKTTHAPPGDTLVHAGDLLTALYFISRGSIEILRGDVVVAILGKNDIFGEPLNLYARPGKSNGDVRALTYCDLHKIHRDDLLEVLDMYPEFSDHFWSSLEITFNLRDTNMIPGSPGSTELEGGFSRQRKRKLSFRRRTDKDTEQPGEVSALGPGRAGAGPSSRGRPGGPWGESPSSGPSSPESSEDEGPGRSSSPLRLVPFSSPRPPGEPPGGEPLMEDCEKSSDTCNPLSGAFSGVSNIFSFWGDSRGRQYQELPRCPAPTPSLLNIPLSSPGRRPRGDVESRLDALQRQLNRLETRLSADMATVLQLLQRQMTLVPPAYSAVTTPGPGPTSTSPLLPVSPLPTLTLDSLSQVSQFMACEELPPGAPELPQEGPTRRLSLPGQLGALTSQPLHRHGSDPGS
row,SMILES,Potency
1,O=C1/C(=C\c2cccs2)CCC/C1=C\c1cccs1,inactive
2,OC1OC[C@@H](O)[C@H](O)[C@@H]1O (stereo partly drawn),inactive
3,Cc1ccc(S(=O)(=O)NC(=O)N[C@@H](C)Cc2ccccc2)cc1,inactive
4,CCCCCCOC(=O)c1cccnc1,inactive
5,Cc1cc(C)c(NC(=O)C[C@H](CC(=O)O)c2cccc3ccccc23)c(C(=O)N2CCC3(CCCC3)CC2)c1,inactive
6,CCC(=O)OC(OP(=O)(CCCCc1ccccc1)CC(=O)N1C[C@H](C2CCCCC2)C[C@H]1C(=O)O)C(C)C (stereo partly drawn),inactive
7,CC1=C[C@H](O)CC(C)(C)[C@H]1/C=C/C(C)=C/C=C/C(C)=C/C=C/C=C(C)/C=C/C=C(C)/C=C/C1=C(C)C[C@@H](O)CC1(C)C,inactive
8,O=C(O)CCCC/C=C(\c1ccccc1)c1cccnc1,inactive
9,CC(C)(C)NCC(O)c1ccc(O)c(CO)n1 (stereo not drawn),inactive
10,CNC(=O)c1c(I)c(C(=O)NCC(=O)Nc2c(I)c(C(=O)O)c(I)c(C(=O)NCCO)c2I)c(I)c(N(C)C(C)=O)c1I,inactive
11,CN(C)c1ccc(C(=C2C=CC(=[N+](C)C)C=C2)c2c(O)c(S(=O)(=O)[O-])cc3cc(S(=O)(=O)O)ccc23)cc1,inactive
12,Oc1cc(O)cc(O)c1,inactive
13,CCOC(=O)[C@@H](N)CS,inactive
14,Nc1nc(/C(=C/CC(=O)O)C(=O)N[C@@H]2C(=O)N3C(C(=O)O)=CCS[C@H]23)cs1,inactive
15,Cc1cc(C(=O)NCCc2ccc(S(=O)(=O)NC(=O)NN3CCCCCC3)cc2)no1,inactive
16,CN[C@@H]1[C@H](O[C@H]2[C@H](O[C@H]3[C@H](O)[C@@H](O)[C@H](N=C(N)N)[C@@H](O)[C@@H]3N=C(N)N)O[C@@H](C)[C@]2(O)C=O)O[C@@H](CO)[C@H](O)[C@H]1O,inactive
17,O=C(O)CCC/C=C\C[C@@H]1[C@@H](/C=C/[C@@H](O)COc2cccc(Cl)c2)[C@H](O)C[C@@H]1O,inactive
18,CC(=O)Nc1c(I)c(C(=O)O)c(I)c(N(C)C(C)=O)c1I,inactive
19,Cc1c(Cl)cccc1Nc1ncccc1C(=O)O,inactive

row,SMILES,Potency
1,CC(C)CN(C[C@@H](O)[C@H](Cc1ccccc1)NC(=O)O[C@@H]1CCOC1)S(=O)(=O)c1ccc(N)cc1,inactive
2,CCCCCCCCCCCCCCCC(=O)OC[C@H](COP(=O)([O-])OCC[N+](C)(C)C)OC(=O)CCCCCCCCCCCCCCC,inactive
3,O=C(O)/C=C/C(=O)Nc1ccc(S(=O)(=O)Nc2nccs2)cc1,inactive
4,C[C@H](O)CN(C)C,inactive
5,O=c1[nH]c(=O)n([C@H]2C[C@H](O)[C@@H](CO)O2)cc1/C=C/Br,inactive
6,O=C(/C=C/c1cccc(F)c1)NC1CC1,inactive
7,O=C(O)c1ccc(NC(=O)[C@H](Cc2ccc(O)cc2)NC(=O)c2ccccc2)cc1,inactive
8,CN1C(=O)OC(C)(C)C1=O,inactive
9,COC(=O)CCC[N+](C)(C)C,inactive
10,CC(=O)Nc1ccc(NC(=S)NC(=O)c2ccc(C(C)(C)C)cc2)cc1,8.91 µM (active)
11,F[Si-2](F)(F)(F)(F)F,inactive
12,O=C(NNCNNC(=O)c1ccncc1)c1ccncc1,inactive
13,CC[C@@H](C)[C@H](N)C(=O)O,inactive
14,CC1(C)C(\C=C/C=C\C=C/C=C2/N(CCCCS(=O)(=O)O)c3ccc4ccccc4c3C2(C)C)=[N+](CCCCS(=O)(=O)[O-])c2ccc3ccccc3c21,inactive
15,CO/N=C(\C(=O)N[C@@H]1C(=O)N2C(C(=O)O)=C(CSC(=O)c3ccco3)CS[C@H]12)c1csc(N)n1,inactive
16,C[C@]12CC[C@@H]3c4ccc(O)cc4CC[C@H]3[C@@H]1CC[C@@H]2OP(=O)(O)O,inactive
17,C[C@@H]1C[C@H]2[C@@H]3CCC4=CC(=O)C=C[C@]4(C)[C@@]3(F)[C@@H](O)C[C@]2(C)[C@@]1(O)C(=O)COC(=O)c1cccc(S(=O)(=O)O)c1,inactive
18,CO[C@H]1C[C@@H]2CC[C@@H](C)[C@@](O)(O2)C(=O)C(=O)N2CCCC[C@H]2C(=O)O[C@H]([C@H](C)C[C@@H]2CC[C@@H](OC(=O)C(C)(CO)CO)[C@H](OC)C2)CC(=O)[C@H](C)/C=C(\C)[C@@H](O)[C@@H](OC)C(=O)[C@H](C)C[C@H](C)/C=C/C=C/C=C/1C,inactive
19,CC(C)C1=CC2=CC[C@@H]3[C@](C)(CCC[C@@]3(C)C(=O)O)[C@H]2CC1,inactive
